Measurements from the OligoGym collection.

The sequences below were run against SLC7A13 (assay: pooled miR-30 sensor sort-seq; sequence = guide strand). Conditions: shRNA.
Also: reference of the scale not given here.

| Sequence | sensor-assay potency score (higher = more potent) |
| --- | --- |
| ATCATTAATAATATAGACCATA | -1.16 |
| TAAATAAACTACAGTCACCAGA | -0.342 |
| TATGCCAACACACCTTTGGGGG | -0.996 |
| AAATCGTTCTACATTCTCCTTT | 0.252 |
| TAGTATTGAGCTCCACTGCATG | -1 |
| TTATCAGGAACACTACTCCAGT | -0.614 |
| TTAACCTTGATTTGGAATCTGA | 0.0155 |
| TAATCCGCTGAGAACTAACAGA | -0.752 |
| TAATTGTAAATAGCAAGTCATC | -1.71 |
| TTAATAAGCAAAAAACTTGTGC | -0.255 |
| ATATAGACCATAATGAACCCGT | -0.357 |
| TTCAGCATCAAAAGCATTCTGA | -0.117 |

What follows are sequences tested against SLC8A1 in the same assay as above. Conditions: shRNA.

| Sequence | sensor-assay potency score (higher = more potent) |
| --- | --- |
| TTGTAAAACAGAAGTCTCCTAT | 0.149 |
| TTTATCTGGATGCTTCTGCTTA | -0.388 |
| TTAATCTTCCTTGTCTCTCCGT | 0.395 |
| TAATCTTCCTTGTCTCTCCGTC | 0.74 |
| TTGTCTTGGTGGTCTCTCCATT | -0.926 |
| ATGTTCTCTAGCATGAACCTTC | -0.822 |
| TATCACAACAACATTTCCGAAC | -0.676 |
| TTCTCTAGCATGAACCTTCCTG | -0.164 |
| TCTTACAGTAATATGATCCAGT | 0.348 |
| TTGAACATGATGATGCCCCTGG | 0.652 |
| TAAAACTGACAGACAATCCCAA | 0.165 |

What follows are sequences tested against SLC8A3 in the same assay as above. Conditions: shRNA.

| Sequence | sensor-assay potency score (higher = more potent) |
| --- | --- |
| TTGTAGTCCACATACATGGTCT | -0.435 |
| TTTCTTAATTGTCACCTCCCTC | -0.959 |
| TACAAGAGCACGCTGATGCAGA | -0.14 |
| TGATCTTGCGAGTCTCTCCGTC | -0.247 |
| TTTGTATCTGACTTGATTCAAC | -0.929 |
| TTCTGCTGCATGTTTCTTCAGG | -0.419 |
| TTTGTAGTCCACATACATGGTC | -0.363 |
| TATTTGTAGAAGAGCAGTCGTT | -0.77 |
| TTGATCTTGCGAGTCTCTCCGT | -0.572 |
| TTGATCAGTTTGTCCACCGTAG | 0.465 |
| TTAAATACTGTGTAAAGTCGGT | -0.0881 |

The sequences below were run against SLC9A10 in the same assay as above. Conditions: shRNA.

| Sequence | sensor-assay potency score (higher = more potent) |
| --- | --- |
| TTGAAATGTGCAACAAACCGAT | 0.415 |
| TTCGTAACAGACAATCTTCTAC | 0.0134 |
| TTTTTCGTAACAGACAATCTTC | -0.245 |
| TATCGGAAAATCTTTCTCCTTT | -0.118 |
